# According to PubChem BioAssay AID449768 (Vanderbilt High Throughput Screening Facility, 2010):
# The whole screen tested about 110,000 compounds, of which about 1,400 (1.3%) were called active. The sample as a whole holds a higher share of actives than the screen did. Unmarked numbers belong to inactive results.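 Rule for the calls: active = Z score or B-score, a plate-position-corrected score, falls beyond the plate's 99.7% confidence bounds, in either direction; inactive = both scores lie inside the 99.7% bounds.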
# Target: Sodium-dependent dopamine transporter (Homo sapiens) (UniProt Q01959)
# Sequence (Q01959 whole entry, looked up): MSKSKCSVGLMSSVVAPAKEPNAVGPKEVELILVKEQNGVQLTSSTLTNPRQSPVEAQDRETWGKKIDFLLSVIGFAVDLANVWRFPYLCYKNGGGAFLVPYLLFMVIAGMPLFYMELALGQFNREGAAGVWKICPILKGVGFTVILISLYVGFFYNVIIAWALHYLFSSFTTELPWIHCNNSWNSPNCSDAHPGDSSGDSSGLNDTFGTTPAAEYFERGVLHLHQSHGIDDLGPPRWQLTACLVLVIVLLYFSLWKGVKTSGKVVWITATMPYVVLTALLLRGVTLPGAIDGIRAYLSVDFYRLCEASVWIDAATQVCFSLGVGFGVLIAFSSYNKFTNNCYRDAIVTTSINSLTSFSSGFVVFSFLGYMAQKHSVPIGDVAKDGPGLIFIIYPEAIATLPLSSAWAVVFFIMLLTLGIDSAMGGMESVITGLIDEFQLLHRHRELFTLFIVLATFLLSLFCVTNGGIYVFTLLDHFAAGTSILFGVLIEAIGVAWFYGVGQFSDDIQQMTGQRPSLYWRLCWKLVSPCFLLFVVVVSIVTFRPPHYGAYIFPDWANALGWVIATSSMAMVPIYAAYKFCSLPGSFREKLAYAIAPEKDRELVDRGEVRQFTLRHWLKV
# Test: modulators of human DAT uptake with cocaine – cell-based, LLC-PK1 hDAT, [14C]-dopamine uptake, MLSMR, cocaine antagonist project, primary screen (AID 449768);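 note: scored against the spread of the other compound wells on the same plate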
# Settings: LLC-PK1 hDAT cells, [14C]-dopamine uptake with cocaine IC80; at 10 µM; actives deviate in either direction
row,SMILES,B-score
1,COc1ccccc1C1C2=C(COC2=O)Nc2cc3c(cc21)OCO3 (stereo not drawn),-2.97 (active)
2,COc1ccc(OCCCC(=O)Nc2nnc(C3CCCO3)s2)cc1 (stereo not drawn),-0.0765
3,COC(=O)C1=C(C(=O)OC)[C@@H]2N(C)c3ccccc3[C@@]23C[C@@H](C(=O)OC)N(C(C)=O)C3=N1,-0.544
4,COc1ccc(F)cc1S(=O)(=O)Nc1ccc2c(c1)OCO2,-0.037
5,O=C(NCCC1=CCCCC1)C1CCN(Cc2cnn(-c3ccccc3)c2-n2cccc2)CC1,3.85 (active)
6,C#CCNC(=O)C1=C[C@@H](c2ccccc2)[C@H](CCCO)[C@@H](OCC)O1,-0.204
7,CNC(=O)c1ccc2nc(NC(C)=O)sc2c1,-0.144
8,O=C(O)C1=C[C@H](c2cccs2)C[C@H](OCCCCO)O1,-0.012
9,COc1ccc(C2/C=C\CN(CC(C)C)CC(=O)N2Cc2ccc(F)cc2)cc1 (stereo not drawn),-0.0164
10,Cc1nc(-c2ccc(Cl)cc2)sc1C1(C)CC(c2ccccc2F)=NO1 (stereo not drawn),-0.519
11,CC(C)[C@@H]1NC(=O)c2cc([N+](=O)[O-])cc(I)c2NCCC[C@@H](C(=O)NC(CC(=O)O)C(N)=O)NC(=O)[C@H](CO)NC1=O (stereo partly drawn),-0.454
12,CCOC(=O)c1sc(NC(=O)c2ccncc2)nc1C,0.297
13,COC(=O)C1=C[C@@H](C(=O)OC)[C@@H]2C3=C(C(=O)[C@]2(C)NC(=O)c2ccccc2)[C@H](C)n2c(=O)n(C)c(=O)n2[C@@H]3C1,-0.415
14,O=C(CCCCCn1c(=O)[nH]c2ccccc2c1=O)NCCc1c[nH]c2ccccc12,0.015
15,COC(=O)CCCC1=CC2=CC(=O)C(C)(OC(=O)c3cccs3)C(=O)C2=CN1CC1CC1 (stereo not drawn),-0.726
16,CCC(C)[C@@H](C(=O)N1CCNCC1)n1cc(CCCCN)nn1 (stereo partly drawn),-0.575
17,COc1cc2c(cc1OC)CN(C(=O)c1cc(=O)c3ccccc3o1)CC2,3.91 (active)
18,Cc1cc(N2CCN(S(=O)(=O)c3ccc(C)c(C)c3)CC2)c2ccccc2n1,3.23 (active)
19,Cn1cc(CCC(=O)NCc2ccc3c(c2)OCO3)c2ccccc21,0.0949
20,CC1=C(C(=O)OCc2ccccc2)C(c2ccc(C(F)(F)F)cc2)NC(=O)N1CCCCCC(=O)O (stereo not drawn),0.765
21,C#CCNC(=O)[C@H](Cc1ccc(C(=O)c2ccccc2)cc1)NC(=O)OC(C)(C)C,-0.105
22,CCOC(=O)c1ccc(NC(=O)c2c(N)n(C)c(=O)[nH]c2=O)cc1,-0.175
23,CC1(C)CC[C@]2(C(=O)O)CC[C@]3(C)C(=CCC4[C@@]5(C)CC[C@H](O)C(C)(C)C5[C@H](O)C[C@]43C)[C@@H]2C1 (stereo partly drawn),1.56
24,COc1ccc(N2C(=O)C3CCCN3C2c2cccc(OC)c2)cc1 (stereo not drawn),-2.41 (active)
25,O=C(Nc1ccc(S(=O)(=O)N2CCc3ccccc3C2)cc1)c1ccccc1,-0.732
26,COC(=O)c1ccc(C(NC(=O)OCc2ccccc2)/C(F)=C/[C@@H](C)C(=O)O)cc1 (stereo partly drawn),-0.297

row,SMILES,B-score
1,COc1ccc(-c2nc3c(s2)CCc2onc(-c4ccc(Br)cc4)c2-3)cc1,-0.269
2,C=CCNC(=O)c1ccc2c3n(nc2c1)-c1ccc(C)cc1CO3,-0.154
3,C#CCOCCOCCOCCNc1nc(N2CCN(C(=O)[C@H](C(C)C)n3cc(CCO)nn3)CC2)nc(N2CCN(C(=O)[C@H](C(C)C)n3cc(CCO)nn3)CC2)n1,-0.703
4,CCOC(=O)C1=C(C)Nc2sc(C(=O)c3ccc(Br)cc3)c(N)c2C1c1ccc(C(=O)OC)cc1 (stereo not drawn),2.41 (active)
5,Cc1c(C(=O)CN2CCOCC2)[nH]c2ccccc12,-1.19
6,COCOc1cc(O)c(C(=O)/C=C/c2ccc(OCOC)c(OCOC)c2)c(OCOC)c1,-0.154
7,Cc1cccc(NC(=O)c2sc3nc4c(c(-c5ccco5)c3c2N)CCC4)c1,-8.82 (active)
8,CC1(C)OC(=O)N2CCc3ccccc3C21C (stereo not drawn),-8.52 (active)
9,Cc1cn(C)c(=O)n(C)c1=O,-1.72
10,CCO[C@@H]1OC(C(=O)NCc2nc3ccccc3[nH]2)=C[C@H](C2CCCCC2)[C@H]1CCCO,0.35
11,COc1cc2[nH]c(=O)n(CCC(=O)NC3CCN(Cc4ccccc4)CC3)c(=O)c2cc1OC,3.31 (active)
12,CCCCN1C(N)=NC[C@@H]1CC1CCCCC1,-1.39
13,COc1ccc(NC(=O)ON=C2c3ccccc3-c3ccccc32)cc1,3.84 (active)
14,CC(C)NC(=O)NCCCCCCS(C)=O (stereo not drawn),0.321
15,CCN1C(=O)N[C@@H](c2ccccc2)C(C(=O)OC)=C1C,-0.748
16,NCCCC[C@@H]1NC(=O)[C@H](CCC(=O)O)NC(=O)c2cc([N+](=O)[O-])cc(I)c2NCC[C@@H](C(N)=O)NC1=O,-0.534
17,Cc1ccc(NC(=S)NCCN2CCOCC2)cc1,-0.206
18,CCOC(=O)CNC(=O)CSc1nc2cccnc2n1CC,-8.17 (active)
19,COc1cc(C2C(C(=O)c3ccc(C)o3)=C(O)C(=O)N2CCc2ccccc2)ccc1O (stereo not drawn),-5.4 (active)
20,COc1ccc(N2C(=O)C3CCCN3C2c2cc(OC)c(OC)cc2OC)cc1 (stereo not drawn),-1.27
21,C[C@@H]1CC[C@]2(O[C@@H](CCO)C[C@H](O)[C@H]2O)O1,-0.347
22,CCc1ccc(NC(=O)CSc2nc3ccccc3c(=O)n2CCN2CCOCC2)cc1,0.477
23,CCCc1nnc(NC(=O)CN2C(=O)c3ccccc3S2(=O)=O)s1,-0.746
24,O=C(Nc1ccc2oc(-c3ccc4ccccc4c3)nc2c1)c1cccs1,-1.07
25,COC(=O)C1(S(=O)(=O)C2(C(=O)OC)CCCC2)CCCC1,-2.03 (active)
26,CCOC(=O)C1=C(C)NC(C)=C(C(=O)OCC)C1c1ccccn1,-1.62

row,SMILES,B-score
1,C/C=C(\C)C(=O)NCCN1C2=NC[C@H](Cc3ccc(O)cc3)N2C[C@@H]1Cc1ccc(OC)cc1,1.04
2,CCOc1cc(C(=O)N2CCc3cc(OC)c(OC)cc3C2)ccc1OC(F)F,0.798
3,Cc1nnc2sc(-c3ccco3)nn12,-0.595
4,COC(C[C@@H]1O[C@@H]1C(=O)[C@H](C)OCc1ccccc1)OC,-1.33
5,COc1ccccc1NC(=O)CSc1nnc(-c2ccoc2C)n1CCc1ccccc1,2.44 (active)
6,COc1ccc2nc(NC(=O)c3ccc(Br)s3)sc2c1,-2.65 (active)
7,Nc1nonc1-c1nc2ccccc2n1Cc1ccc(F)cc1,-0.103
8,CC1(OC(=O)CCc2ccccc2)C(=O)C=C2C=C(c3ccc(C#N)cc3)N(CCc3ccccn3)C=C2C1=O (stereo not drawn),-1.62
9,CCCC[C@@H]1CN=C(N)N1CCc1cccc(F)c1,-0.00752
10,Cc1nc(SCC(=O)N2CC(=O)Nc3ccccc32)c2c(C)c(C)sc2n1,2.75 (active)
11,O=C1NC[C@@H](Cc2ccc(O)cc2)N(CCc2cccc(F)c2)C1=O,0.0299
12,COc1ccc(CN2CC[C@H]3C=CC[C@@H](C(=O)N4CCOCC4)[C@H]3C2=O)cc1OC,0.696
13,CNC(=O)CN1C(=O)c2ccccc2S1(=O)=O,-0.143
14,CCOC(=O)c1sc(NC(=O)CSc2nc3c(c(=O)n2-c2ccccc2)SCC3)c(C(=O)OCC)c1C,0.723
15,CC(=O)c1ccc(NC(=O)N[C@@H](Cc2ccccc2)C(=O)O)cc1,3.14 (active)
16,COC(=O)c1c(C)cc(O)c(C)c1O,-0.00953
17,CCCC[C@@H]1CN=C(N)N1CCCC,0.44
18,O=C1N[C@H](Cc2ccccc2)C(=O)N[C@H]1Cc1cn(S(=O)(=O)c2ccccc2)c2ccccc12,-1.21
19,COc1ccc(C2/C=C\CN(S(=O)(=O)c3cccs3)CC(=O)N2Cc2ccc(F)cc2)cc1 (stereo not drawn),0.769
20,c1ccc2[nH]c(-c3nc4ccccc4[nH]3)nc2c1,0.0135
21,NC(=O)CC(NC(=O)Cc1cccc2ccccc12)c1ccc(NCc2cc(F)ccc2F)c([N+](=O)[O-])c1 (stereo not drawn),0.0495
22,COC(=O)c1sc(NC(=O)c2ccc(OC)cc2OC)nc1C,-0.655
23,O=C(Nc1cccc2ccccc12)N1CCN(Cc2ccc3c(c2)OCO3)CC1,0.465
24,COC(=O)CCCCCN1C(=O)NC(c2ccc(-c3ccccc3)cc2)C(C(=O)OCc2ccccc2)=C1C (stereo not drawn),-5.33 (active)
25,FC(F)(F)c1nnc2sc(-c3ccco3)nn12,-0.943
26,NC(=O)C[C@@H]1NC(=O)CNC(=O)c2cc([N+](=O)[O-])cc(I)c2NCCC(C(N)=O)NC1=O (stereo partly drawn),0.453

row,SMILES,B-score
1,O=C(NCc1ccccc1)c1onc(CSc2ccncc2)c1C(=O)NCc1ccccc1,-1.52
2,CCOC(=O)c1cc(-c2nnc(-c3cc(OC)c(OC)c(OC)c3)o2)c(C)nc1C,1.41 (active)
3,COC(C[C@H](O)CC(=O)[C@@H](C)OCc1ccccc1)OC,-0.99
4,C=CCC1(C(=O)N(C)Cc2ccccc2)CCN(C(=O)OC(C)(C)C)CC1,1.32
5,c1ccc(-n2ncc3c(N4CCCC4)ncnc32)cc1,0.432
6,CCCc1nc2ccccc2c(C(=O)OCc2nnc(-c3cc(OC)c(OC)c(OC)c3)o2)c1CC,0.135
7,COC(=O)c1ccc(C(=O)OC)c(NC(=S)N2CCCCC2)c1,0.301
8,COC(=O)c1ccccc1NC(=O)c1ccccc1NS(C)(=O)=O,0.686
9,CCOc1cc2[nH]c(=O)n(CCC(=O)NCc3ccc(OC)cc3)c(=O)c2cc1OCC,-0.216
10,C=CC(COCc1ccccc1)N(Cc1ccccc1)S(=O)(=O)c1ccccc1Br (stereo not drawn),-0.104
11,O=C(Nc1ccccc1[N+](=O)[O-])C1C(c2ccccc2)=C1c1ccccc1,-0.499
12,Fc1ccc(-c2ccc(-c3nn4c(-c5ccco5)nnc4s3)o2)cc1,-8.2 (active)
13,Nc1nnc(SCCN2C(=O)c3ccccc3S2(=O)=O)s1,2.06 (active)
14,CN1CCN(C(=O)C2=C[C@H](c3ccc4c(c3)OCO4)C[C@H](OCc3ccc(CO)cc3)O2)CC1,0.0245
15,COc1ccc(CNC(=O)C2(CC3CC(c4ccccc4)=NO3)CCN(C(=O)c3cccc(O)c3)CC2)cc1 (stereo not drawn),0.0185
16,CC(C)CC(CO)N1CCN(C(=O)c2ccc(Cl)cc2Cl)CCC1=O (stereo not drawn),-0.933
17,COC(C[C@@H](O)C[C@@H](O)[C@H](C)OCc1ccccc1)OC,-0.417
18,NC(=O)CC[C@@H]1NC(=O)[C@@H]2CCCN2C(=O)c2cc([N+](=O)[O-])cc(F)c2NCCC[C@@H](C(N)=O)NC1=O,-0.0519
19,C#CCOCCOCCOCCNc1nc(N2CCN(C(=O)[C@H](CCC(=O)O)n3cc(C(N)CO)nn3)CC2)nc(N2CCN(C(=O)[C@H](Cc3ccc(O)cc3)n3cc(C(N)[C@H](C)CC)nn3)CC2)n1 (stereo partly drawn),-0.199
20,CCCc1nc2c(C)cc(-c3nc4ccccc4n3C)cc2n1Cc1ccc(-c2ccccc2C(=O)O)cc1,3.87 (active)
21,O=C(NCC1CC1)c1onc(CSc2ccccc2)c1C(=O)NCC1CC1,1.29
22,Cc1ccc(NC(=O)CN2CCc3ccccc3C2)cc1,-0.0113
23,Cc1cc(C)cc(OCC(=O)Nc2nc3ccc([N+](=O)[O-])cc3s2)c1,0.303
24,COC(C[C@H](O)CC(=O)COCc1ccccc1)OC,-0.106
25,Cc1cc(C)cc(N(C(C)C(=O)Nc2c(C)n(C)n(-c3ccccc3)c2=O)S(C)(=O)=O)c1 (stereo not drawn),-0.551
